aSyn UTR act: Activators via SNCA 5'UTR binding, MLPCN; AID 1814; alpha-synuclein 5'UTR reporter, activators screen; actives 7.1% (n = 300,000); activity score, % (tested at 7.5 µM), hits read low; in the data active = activity score below about -60%
Numbers without * were called inactive. The list is a sample of the results.

SMILES	aSyn UTR act
O=C(CCCCCN1C(=O)c2cccc3cccc(c23)C1=O)NCc1cccnc1	59
Cc1cc(C)nc(NC(=O)CSc2nc3ccccc3s2)n1	-203*
N#C/C(=C\c1c(N2CCN(c3ccccc3)CC2)nc2ccccn2c1=O)C(N)=O	-71*
Oc1ccc(-c2csc(Nc3ncccn3)n2)c(O)c1	-165*
CCOc1ccc(NC(=O)c2[nH]c(C)c(C(C)=O)c2C)cc1	-76*
Cc1cccc(NC(=O)c2cccc(NC(=O)Cc3cccs3)c2)c1	-88*
CCCCCCCn1c(NC(=O)CC)nc2ccccc21	68
CCCOc1ccc(/C=C/C(=O)N2CCOCC2)cc1	-68*
O=C(Nc1ccc(Cl)c(Cl)c1)c1cccnc1	-102*
Brc1ccc(-c2nnc(-c3cccc(Br)c3)o2)cc1	-127*
COc1cc(/C=N/OCC(=O)Nc2cc(C)cc(C)c2)ccc1OCc1ccc(Cl)cc1	-128*
Cc1cc(NC(=O)CCCS(=O)(=O)c2nc(-c3cccs3)cc(C(F)(F)F)n2)no1	-92*
COc1ccc(N=c2scc(-c3ccc(OC)cc3)n2CCO)cc1	-66*
OCc1c(OCc2cccc(F)c2)ccc2ccccc12	-111*
CCN1C(=Nc2ccc(Cl)cc2)SC/C1=C\C(=O)OC	-81*
CCOC(=O)CC(=O)CSc1nc2c(cc1C#N)CCCCC2	-138*
Cc1ccc(NC(=S)N=Nc2c(O)n(C)c3ccc(S(=O)(=O)N4CCOCC4)cc23)cc1C	77
COc1ccc(OC)c(/C=C2\SC(=S)N(Cc3cccnc3)C2=O)c1	-62*
CCCCCc1ccc(-c2nnc(N)s2)cc1	-98*
CCOc1ccc(-c2cc(C(=O)OC)[nH]n2)cc1	-103*
C/C(=N\NC(=O)c1c(C)nc2ccccn12)c1ccc(C(C)(C)C)cc1	-98*
CCc1ccc(NS(=O)(=O)c2ccc3[nH]cc(C(=O)N4CCc5ccccc54)c(=O)c3c2)cc1	-128*
O=C(NC1CC(=O)c2sccc21)c1ccc(Cl)cc1Cl (configuration not stated)	-87*
O=C(COc1ccc2oc(-c3ccccc3)cc(=O)c2c1)NCc1ccco1	-127*
Cc1cc(C)c2sc(NC(=O)C3CC3)nc2c1	-89*
SMILES	aSyn UTR act
C/C(=N/NC(=O)c1ccoc1C)c1cccc(NC(=O)C2CC2)c1	-115*
Cc1ccc(C2CCN(C(=O)Nc3ccccc3)C2)cc1 (configuration not stated)	-151*
Clc1ccc(-c2csc(N/N=C/c3ccco3)n2)cc1	-156*
Fc1ccc(/C=C\c2nccc3c2[nH]c2ccccc23)cc1	-139*
CC(C)(C)c1ccc(Cn2cnc(-c3ccc([N+](=O)[O-])cc3)c2)cc1	-119*
O=c1[nH]cccc1-c1nc2ccccc2[nH]1	-132*
COc1ccc(C(=O)/C=C/Nc2cccc(C)n2)cc1OC	-195*
COc1ccc(NC(=S)NC(=O)/C=C/c2cccs2)cc1	-73*
CCCOc1ccc(NC(=O)c2cc3cc(C)ccc3[nH]2)cc1	-71*
O=C(/C=C/c1ccc(-c2ccccc2[N+](=O)[O-])o1)c1ccccc1	-120*
CCCn1c(CN2CCN(C(=O)OCC)CC2)nc2cc(NC(=O)C(C)C)ccc21	-70*
Oc1ccccc1/C=N/Nc1cccc2cccnc12	-234*
CN1CCSc2ccc(C(=O)Nc3ccc(Cl)cc3)cc21	-215*
O=C(NNC(=S)Nc1ccccc1Cl)c1ccccc1	-98*
O=C(Nc1ccc2c(c1)OCCO2)c1cc2sccc2n1Cc1ccc(F)cc1	-110*
Cc1ccc(-c2csc(NC(=S)NC(=O)c3cccs3)n2)cc1	-77*
C=CCOc1cccc(/C=C/c2nc3ccccc3c(=O)[nH]2)c1	-182*
CCc1c(C)nc(SCC(=O)c2cccs2)c(C#N)c1C	-269*
Cc1c2ccccc2nc2c(F)c(NC(C)C)c(F)c(F)c12	-106*
CCC(=O)Nc1ccc2c(c1)ncn2-c1ccc(C)cc1	-77*
N#CC(c1cccc(Cl)c1)c1ccc2c(C(F)(F)F)cc(C(F)(F)F)nc2n1 (configuration not stated)	97
CC(C)c1ccc(/C=N/N2CCCCC2)cc1	-143*
CCCc1nc2ccc(NC(C)=O)cc2c(=O)n1Cc1ccc(Cl)cc1	-137*
O=c1[nH]c(COc2ccc(Cl)cc2Br)nc2ccccc12	-123*
O=C(NC(=S)NC1CCCC1)c1ccccc1	-126*
SMILES	aSyn UTR act
O=C(Nc1ccc(Nc2ccccc2)cc1)c1ccc(F)cc1	-75*
Cc1ccc(C(=O)c2cccc(N)c2)cc1C	82
COc1ccc2[nH]c(=O)c(CN(Cc3cccs3)S(=O)(=O)c3c(C)ccc4nsnc34)cc2c1	89
COc1ccc(/C=N/N=C2/SCC(=O)N2Cc2ccccc2)cc1	-170*
CN(C)C(=S)Nc1ccc(N2CCOCC2)cc1	-68*
Cc1nc2cc(NCc3ccc(Cl)cc3)ccc2n1C	-67*
COc1ccc(-c2nnc(-c3ccc(Br)o3)o2)cc1OC	-90*
Cc1ccc2[nH]c3c(N4CCCCCC4)ncnc3c2c1	-127*
CC(C)(C)Nc1ncnc2c1cnn2-c1ccccc1	-104*
Cc1ccc(NC(=O)Nc2ccc3c(c2)nc(C)n3C)cc1C	-127*
O=C(c1cc(COc2c(F)cccc2F)on1)N1CCC(c2ccccc2F)C1 (configuration not stated)	-125*
CCOC(=O)c1cnc(-n2nc(C)cc2C)nc1NNc1ncc(-c2ccccc2)cn1	83
O=C(CSCC(=O)N1CCCCC1)Nc1nc(-c2ccc(Cl)s2)cs1	-118*
